The record followed here is PubChem BioAssay (EPA / NIEHS).

Activity calls are given as the source filed them. Rule for the calls: active = hit-call score of the fitted dose curve at least 0.9, where 1 is the maximum; inactive = score below 0.9.

Assay [1] is described as follows: ATG_CRE_CIS: Attagene CIS-FACTORIAL HepG2 Assay for human cAMP Responsive Element (CRE) binding protein 3 (AID 2282926). The conditions noted are these: HepG2 CRE cis-reporter, Attagene multiplexed mRNA; actives raise or lower the signal. In outline: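 HepG2 cells transiently transfected with cis-element-driven multiple reporter transcription units; CRE reporter mRNA measured 24 h after dosing by RT-PCR, 6-FAM labelling, HpaI digestion and capillary electrophoresis. Bidirectional fit versus DMSO baseline.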

Assay [2] deals with CCAAT/enhancer-binding protein beta (Homo sapiens) (UniProt P17676). The assay can be described thus: ATG_C_EBP_CIS: Attagene CIS-FACTORIAL HepG2 Assay for human CCAAT/Enhancer Binding Protein (C/EBP) beta (AID 2282927). The conditions noted are these: HepG2 Attagene cis-factorial transcription factor reporter; actives raise or lower the signal. In outline:
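RT-PCR/capillary electrophoresis fluorescence of reporter mRNA, 24 h post-dose, in HepG2 cells carrying transfected cis-promoter reporter units. Bidirectional curve fitting against DMSO baseline captures gain or loss of signal.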

Assay [3] can be described thus: ATG_CMV_CIS: Attagene CIS-FACTORIAL HepG2 Assay for human CMV (Internal Marker) (AID 2282928).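 Note: endpoint acts as a background internal control marker rather than a target.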 To be noted: HepG2 CMV promoter reporter, transcription factor profiling; actives raise or lower the signal. A digest of the protocol:
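Endogenous transcription factor activity read in HepG2 via transfected cis-promoter reporter units. After 24 h dosing, reporter mRNA measured by RT-PCR/capillary electrophoresis; gain or loss of signal fit relative to DMSO.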

The nature of assay [4]: ATG_DR4_LXR_CIS: Attagene CIS-FACTORIAL HepG2 Assay for human Liver X Receptor (LXR), DR4 submotif (AID 2282929). The conditions noted are these: HepG2 Attagene DR4 cis-reporter, mRNA transcription; actives raise or lower the signal. A digest of the protocol:
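After transient transfection with multiplexed cis-promoter reporter units, HepG2 cells received test chemicals for 24 h. Reporter mRNA induction, detected by fluorescence after RT-PCR and capillary electrophoresis, was scored relative to DMSO.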

Assay [5] can be described thus: ATG_AP_1_CIS: Attagene CIS-FACTORIAL HepG2 Assay for human Activator Protein 1 (AP-1) (AID 2282931). The conditions noted are these: HepG2 Attagene cis-factorial AP-1 reporter mRNA; actives raise or lower the signal. A digest of the protocol: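 After 24 h incubation with test chemical, RNA from transfected HepG2 cells was reverse-transcribed, amplified, fluorescently labelled and digested before capillary electrophoresis. Reporters were driven by cis-regulatory promoters; activity fitted bidirectionally versus DMSO.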

A short description of assay [6]: ATG_BRE_CIS: Attagene CIS-FACTORIAL HepG2 Assay for human Bone Morphogenetic Protein (BMP) Response Element (BRE) (AID 2282933). To be noted: HepG2 BMP response element reporter, Attagene transcription factor profiling; actives raise or lower the signal. A digest of the protocol:
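Gain- or loss-of-signal was derived by bidirectional fitting against DMSO controls. The signal came from reporter mRNA, measured by RT-PCR and capillary electrophoresis, in HepG2 cells transiently carrying multiple reporter units and dosed for 24 h.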

Assay [7] can be described thus: ATG_E_Box_CIS: Attagene CIS-FACTORIAL HepG2 Assay for human Enhancer Box (E-box) (AID 2282936). The conditions noted are these: HepG2 E-box cis-reporter transcription, actives raise or lower the signal. A digest of the protocol:
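HepG2 cells transiently transfected with multiplexed cis-element reporter units sensing endogenous transcription factor activity; 24 h compound exposure. Reporter mRNA measured by RT-PCR, 6-FAM primer extension, HpaI digestion and capillary electrophoresis; bidirectional fit versus DMSO.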

Assay [8] in a line: ATG_M_19_CIS: Attagene CIS-FACTORIAL HepG2 Assay for M19 Transcription Factor (Internal Marker) (AID 2282939). To be noted: HepG2 Attagene CIS-FACTORIAL M19 internal marker reporter; actives raise or lower the signal. In outline:
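Following a 24 h exposure, RNA from transfected HepG2 cells was reverse-transcribed, PCR-amplified with reporter-specific primers, end-labelled with 6-FAM and HpaI-digested before capillary separation. Values represent gain or loss versus DMSO.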

Assay [9] is described as follows: ATG_GATA_CIS: Attagene CIS-FACTORIAL HepG2 Assay for human GATA Binding Protein (AID 2282944). The conditions noted are these: HepG2 GATA cis-element reporter, Attagene multiplex mRNA; actives raise or lower the signal. In outline: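 DMSO serves as negative control and baseline for bidirectional fitting of reporter mRNA changes. HepG2 cells bearing transiently transfected cis-promoter reporters were exposed 24 h; transcripts detected via RT-PCR and capillary electrophoresis.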

Assay [10] in a line: ATG_ISRE_CIS: Attagene CIS-FACTORIAL HepG2 Assay for human Interferon Regulatory Factor 1 (IRF1) binding to an Interferon-Stimulated Response Element (ISRE) (AID 2282948). To be noted: HepG2 ISRE cis-reporter (Attagene), mRNA transcription readout; actives raise or lower the signal. A digest of the protocol: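 Transfected HepG2 (multiple reporter transcription units, cis elements) dosed 24 h. RNA → oligo(dT) RT → PCR → 6-FAM primer extension → HpaI → CE. DMSO = negative control/baseline.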

The nature of assay [11]: ATG_M_32_CIS: Attagene CIS-FACTORIAL HepG2 Assay for M32 Transcription Factor (Internal Marker) (AID 2282949).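 Note: background control marker of the multiplexed CIS panel rather than a real target.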 The conditions noted are these: HepG2 Attagene cis-factorial M32 reporter, mRNA; actives raise or lower the signal. In outline:
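Internal background marker read-out: RT-PCR/capillary electrophoresis fluorescence of reporter transcripts from transiently transfected HepG2 cells after 24 h chemical exposure. Activity fitted bidirectionally relative to DMSO negative control.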

A short description of assay [12]: ATG_M_06_CIS: Attagene CIS-FACTORIAL HepG2 Assay for M06 Transcription Factor (Internal Marker) (AID 2282950). The conditions noted are these: HepG2 Attagene CIS-FACTORIAL M06 internal marker reporter; actives raise or lower the signal. A digest of the protocol: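 Fluorescence-labelled RT-PCR products from cis-promoter reporter units, cut with HpaI and resolved by capillary electrophoresis, give the signal. Cells are human HepG2, dosed for 24 h. Serves as background control, fitted relative to DMSO.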

Assay [13] in a line: ATG_MRE_CIS: Attagene CIS-FACTORIAL HepG2 Assay for human Metal Responsive Element (MRE) (AID 2282954). To be noted: HepG2 MRE cis-reporter transcription, Attagene multiplex; actives raise or lower the signal. In outline:
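HepG2 cells transiently transfected with multiple cis-element reporter units measure endogenous MTF1-driven transcription. After 24 h compound exposure, reporter mRNA is quantified by RT-PCR with 6-FAM labelling, HpaI digestion and capillary electrophoresis; bidirectional fits versus DMSO.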

Assay [14] deals with Paired box protein Pax-6 (Homo sapiens) (UniProt P26367). Nature of the assay: ATG_Pax6_CIS: Attagene CIS-FACTORIAL HepG2 Assay for human Paired Box 6 (PAX6) (AID 2282956). To be noted: HepG2 CIS-FACTORIAL PAX6 reporter transcription, RNA readout; actives raise or lower the signal. A digest of the protocol:
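Transient MRTU transfection of HepG2 → compound exposure 24 h → TriZol RNA, oligo(dT) RT → PCR, 6-FAM primer extension, HpaI cut → capillary electrophoresis; activity fitted both directions against DMSO.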

A short description of assay [15]: ATG_PXRE_CIS: Attagene CIS-FACTORIAL HepG2 Assay for human Pregnane X Receptor Element (PXRE) (AID 2282957). The conditions noted are these: HepG2 Attagene CIS-FACTORIAL PXRE reporter, mRNA; actives raise or lower the signal. In outline: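 HepG2 cells transiently transfected with cis-element-driven multiplexed reporter units; after 24 h chemical exposure, reporter mRNA measured by RT-PCR, 6-FAM labelling, HpaI digestion and capillary electrophoresis. Bidirectional fitting relative to DMSO.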

The nature of assay [16]: ATG_Sox_CIS: Attagene CIS-FACTORIAL HepG2 Assay for human SRY-box transcription factor (SOX) (AID 2282960). To be noted: HepG2 Attagene cis-factorial SOX reporter, mRNA; actives raise or lower the signal. A digest of the protocol:
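Using transiently transfected HepG2 cells, reporter transcription driven by cis elements was assessed 24 h after dosing. Signal was fluorescence of capillary-separated RT-PCR products, with DMSO defining baseline activity.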

Assay [17] concerns the target Transcription factor Sp1 (Homo sapiens) (UniProt P08047). The assay can be described thus: ATG_Sp1_CIS: Attagene CIS-FACTORIAL HepG2 Assay for human Specificity Protein 1 (Sp1) (AID 2282961). To be noted: HepG2 Sp1 cis-reporter transcription, actives raise or lower the signal. A digest of the protocol: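 After transient transfection of HepG2 cells with cis-promoter reporter units and 24 h chemical treatment, reporter transcripts were quantified by RT-PCR and capillary electrophoresis fluorescence. Gain- and loss-of-signal fitted against DMSO.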

Assay [18] is described as follows: ATG_TA_CIS: Attagene CIS-FACTORIAL HepG2 Assay for human TA Basal Promoter (AID 2282964). The conditions noted are these: HepG2 Attagene CIS-factorial TA basal promoter reporter; actives raise or lower the signal. In outline: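 Multiplexed mRNA reporter assay, HepG2, 24 h. Reporter cDNA amplified, 6-FAM primer-extended, HpaI-cut, CE-sized; DMSO = negative control and baseline.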

The nature of assay [19]: ATG_TCF_b_cat_CIS: Attagene CIS-FACTORIAL HepG2 Assay for human T-Cell-Factor with beta-catenin (TCF/b-cat) (AID 2282965). To be noted: HepG2 TCF/beta-catenin cis-reporter transcription, actives raise or lower the signal. A digest of the protocol: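 HepG2 cells transiently transfected with multiple cis-promoter-regulated reporter transcription units, so endogenous transcription factor activity is measured. Reporter mRNA read 24 hours after dosing by RT-PCR, fluorescent labelling and capillary electrophoresis; bidirectional fitting against DMSO.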

A short description of assay [20]: ATG_TAL_CIS: Attagene CIS-FACTORIAL HepG2 Assay for human TAL Basal Promoter (AID 2282966).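 Note: background control endpoint measuring basal TAL promoter reporter mRNA not a specific factor.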 The conditions noted are these: HepG2 Attagene cis-factorial TAL promoter reporter; actives raise or lower the signal. In outline:
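HepG2 cells transiently transfected with multiplexed cis-promoter reporter units, dosed 24 h. Reporter mRNA quantified by RT-PCR, 6-FAM labelling, HpaI digestion and capillary electrophoresis; TAL basal promoter serves as background control, fitted bidirectionally versus DMSO.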

Transcription factor Sp1 (Homo sapiens), sequence (P08047 whole entry, looked up): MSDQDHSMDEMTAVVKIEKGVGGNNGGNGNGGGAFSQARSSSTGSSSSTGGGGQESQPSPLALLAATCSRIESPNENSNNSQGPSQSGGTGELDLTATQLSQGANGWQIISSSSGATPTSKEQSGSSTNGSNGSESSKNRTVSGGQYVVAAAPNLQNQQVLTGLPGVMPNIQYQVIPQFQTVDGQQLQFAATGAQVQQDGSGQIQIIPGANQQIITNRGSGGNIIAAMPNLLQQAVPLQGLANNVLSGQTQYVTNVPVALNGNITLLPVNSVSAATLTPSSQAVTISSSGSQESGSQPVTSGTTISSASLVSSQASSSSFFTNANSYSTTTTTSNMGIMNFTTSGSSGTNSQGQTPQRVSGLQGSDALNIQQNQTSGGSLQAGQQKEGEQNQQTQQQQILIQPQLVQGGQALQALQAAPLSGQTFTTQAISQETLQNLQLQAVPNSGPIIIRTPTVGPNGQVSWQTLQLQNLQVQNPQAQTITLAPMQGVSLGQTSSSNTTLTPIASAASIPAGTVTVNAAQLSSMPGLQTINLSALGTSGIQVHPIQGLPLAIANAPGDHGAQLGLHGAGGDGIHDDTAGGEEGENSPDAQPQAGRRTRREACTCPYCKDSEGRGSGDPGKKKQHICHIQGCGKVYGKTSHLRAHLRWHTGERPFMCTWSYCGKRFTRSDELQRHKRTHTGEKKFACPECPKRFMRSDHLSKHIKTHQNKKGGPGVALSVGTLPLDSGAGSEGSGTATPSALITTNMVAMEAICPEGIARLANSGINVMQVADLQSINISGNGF
CCAAT/enhancer-binding protein beta (Homo sapiens), sequence (P17676 whole entry, looked up): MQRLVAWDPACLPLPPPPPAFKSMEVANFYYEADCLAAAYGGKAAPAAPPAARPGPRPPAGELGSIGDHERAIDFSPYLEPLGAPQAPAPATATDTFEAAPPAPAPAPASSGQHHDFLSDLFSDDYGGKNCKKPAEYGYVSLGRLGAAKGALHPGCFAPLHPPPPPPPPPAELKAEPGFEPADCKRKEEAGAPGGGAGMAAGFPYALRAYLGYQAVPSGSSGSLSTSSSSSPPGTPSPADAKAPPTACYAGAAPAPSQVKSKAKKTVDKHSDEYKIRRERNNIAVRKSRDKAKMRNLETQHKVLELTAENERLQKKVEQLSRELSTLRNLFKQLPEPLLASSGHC
Paired box protein Pax-6 (Homo sapiens), sequence (P26367 whole entry, looked up): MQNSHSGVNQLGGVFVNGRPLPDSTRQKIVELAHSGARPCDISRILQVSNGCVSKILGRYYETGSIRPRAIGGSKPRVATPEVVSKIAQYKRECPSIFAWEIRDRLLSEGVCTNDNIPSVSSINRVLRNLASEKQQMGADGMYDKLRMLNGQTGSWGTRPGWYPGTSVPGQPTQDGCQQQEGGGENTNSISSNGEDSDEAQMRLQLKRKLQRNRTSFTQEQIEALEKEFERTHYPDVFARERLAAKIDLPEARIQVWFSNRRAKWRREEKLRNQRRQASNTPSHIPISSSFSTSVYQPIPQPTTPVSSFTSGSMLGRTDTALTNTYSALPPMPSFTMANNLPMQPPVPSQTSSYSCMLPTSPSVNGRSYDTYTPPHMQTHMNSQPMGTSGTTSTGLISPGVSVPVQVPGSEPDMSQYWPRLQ

As to `O=C(CC(C(=O)OC1CCCCC1)S(=O)(=O)O)OC1CCCCC1` (stereo not given), the molecule was called inactive in [1], in [2], in [3], in assay [4], in assay [5] and in assay [6]. The result in assay [7], in [8], in assay [9], in assay [10], in assay [11] and in assay [12] was inactive. Besides, the outcome in assay [13], in [14], in assay [16], in [17], in assay [18] and in [19] was inactive. Also, in [20], the molecule was called inactive. Besides, the AC50 (commonly the concentration giving half of the maximal activity seen) in assay [15] was 9.51 µM (active).
`Clc1ccc(Sc2cc(Cl)c(Cl)cc2Cl)cc1`: the call in [1], in assay [2], in [3], in assay [4], in [5] and in assay [6] was inactive. For the same molecule, the result in [7], in assay [8], in assay [9], in assay [10], in assay [11] and in [12] was inactive. Also, the molecule was called inactive in assay [13], in [14], in assay [16], in [17], in assay [18] and in [19]. Further, the result in [20] was inactive. The concentration at half-maximal activity (AC50) in [15] is 5.97 µM (active).
In the case of `CO[Si](CCCNCCN)(OC)OC`, the result in assay [1], in assay [2], in assay [3], in [4], in assay [5] and in assay [6] was inactive. Besides, the result in assay [7], in assay [8], in [9], in assay [10], in assay [11] and in assay [12] was inactive. Moreover, the outcome in assay [13], in [14], in [16], in [17], in assay [18] and in assay [19] was inactive. Moreover, the outcome in [20] was inactive. Further, in assay [15], the AC50 was 37.3 µM (active).
Take `CNC(=C[N+](=O)[O-])NCCSCc1csc(CN(C)C)n1`: the molecule was called inactive in assay [1], in [2], in assay [3], in [4], in [5] and in assay [6]. In addition, the outcome in assay [7], in [8], in assay [9], in [10], in assay [11] and in [12] was inactive. The molecule was classed as inactive in assay [13], in [14], in assay [15], in assay [16], in [17] and in assay [18]. Also, the outcome in assay [19] and in assay [20] was inactive.
With `C=CCOCC(CC)(CO)COCC=C`, the call in [1], in assay [2], in assay [3], in assay [4], in [5] and in assay [6] was inactive. The outcome in assay [7], in assay [8], in [9], in [10], in [11] and in assay [12] was inactive. Also, the outcome in [13], in [14], in assay [16], in [17], in [18] and in assay [19] was inactive. In [20], the result was inactive. Further, the AC50 in assay [15] is 47.1 µM (active).
Take `Oc1cccc2ccccc12`: the call in [1], in assay [2], in assay [4], in [5], in [6] and in [7] was inactive. The molecule was called inactive in assay [8], in assay [9], in assay [10], in assay [11], in assay [12] and in assay [13]. The outcome in [14], in [16], in assay [17], in assay [18] and in assay [20] was inactive. Also, the AC50 in assay [3] is 100 µM (active); in assay [15] it was 5.66 µM (active); in assay [19] it was 100 µM (active).
As for `O=[N+]([O-])c1ccc2nc[nH]c2c1`, the molecule was classed as inactive in assay [1], in assay [2], in [3], in assay [4], in assay [5] and in assay [6]. The outcome in [7], in [8], in assay [9], in assay [10], in assay [11] and in assay [12] was inactive. The molecule was called inactive in [13], in assay [14], in assay [15], in assay [16], in [17] and in assay [18]. The molecule was classed as inactive in [19] and in [20].
